Common to all, as to design: species or system human, MV4-11 + K-562 + COLO205 + SK-N-BE2 + OVCAR-8
For one assay, the system named is CIT. As to conditions: read-out: apparent Kd, n = 1.
In another assay the test system is PKN2. The following applies: read-out: apparent Kd, n = 1.
The test system of the next assay is ABL1. The following applies: read-out: apparent Kd, n = 1.
The test system of another assay is AURKB. The following applies: read-out: apparent Kd, n = 1.
The subject of another assay is BTK. As to conditions: read-out: apparent Kd, n = 1.
A further assay relates to IRAK3. As to conditions: read-out: apparent Kd, n = 1.
The test system of the next assay is LCK. The following applies: read-out: apparent Kd, n = 1.
For another assay, the system named is NUAK2. The following applies: read-out: apparent Kd, n = 1.
For the next assay, the system named is RPS6KA3. The following applies: read-out: apparent Kd, n = 1.
For the next assay, the system named is MAPK14. The following applies: read-out: apparent Kd, n = 1.
The subject of another assay is ABL2. As to conditions: read-out: apparent Kd, n = 1.
The test system of the next assay is CDC42BPB. The following applies: read-out: apparent Kd; compound concentrations: 100 nM and 1000 nM (sheet 'Samples'), CATDS: 4.0403129227197304E-3; n = 1.
The subject of a further assay is CDK2. The following applies: read-out: apparent Kd; compound concentrations: 100 nM and 1000 nM (sheet 'Samples'), CATDS: 5.1697348126272004E-3; n = 1.
The test system of a further assay is EPHB1. The following applies: read-out: apparent Kd, n = 1.
The next assay deals with MAP3K11. As to conditions: read-out: apparent Kd, n = 1.
A further assay has as its system MARK2. As to conditions: read-out: apparent Kd, n = 1.
For another assay, the system named is PIK3CD. As to conditions: read-out: apparent Kd; compound concentrations: 100 nM and 1000 nM (sheet 'Samples'), CATDS: 4.6666042012861897E-2; n = 1.
The subject of the next assay is PRKCA. As to conditions: read-out: apparent Kd, n = 1.
A further assay has as its system RPS6KB1. The following applies: read-out: apparent Kd, compound concentrations: 100 nM and 1000 nM (sheet 'Samples'), n = 1.
Another assay has as its system PAK6. As to conditions: read-out: apparent Kd; compound concentrations:100 nM and 1000 nM (sheet 'Samples'); n = 1.
The mark [1] stands for this setting: compound concentrations:100 nM and 1000 nM (sheet 'Samples').

Where two headings read alike, the source gives them in different places.

Regarding `CCn1c(-c2nonc2N)nc2c(C#CC(C)(C)O)nc(OCCN)cc21.CCn1c(-c2nonc2N)nc2c(C#CC(C)(C)O)nc(OCCN)cc21.Cl.Cl` [GSK902056A], the figures for the potency estimated from few doses in the assay on CIT (setting [1]) and in the assay with PKN2 (setting [1]) were 1340 nM and 581 nM, respectively.

For `CNC(=O)c1ccccc1Nc1nc(Nc2ccc(N3CCOCC3)cc2)ncc1Cl.Cl` [GSK1576028A], the potency estimated from few doses in the assay on ABL1 (setting [1]) is 1640 nM; in the assay with AURKB (setting [1]) it was 55 nM; in the assay with BTK (setting [1]), 256 nM; with IRAK3 (setting [1]), 3.81 nM; in the assay with LCK (setting [1]) it was 234 nM; in the assay on NUAK2 (setting [1]), 1370 nM. In addition, in the assay with RPS6KA3 (setting [1]), the potency estimated from few doses is 549 nM.

`CCn1c(-c2nonc2N)nc2c(-c3ccccc3)ncc(OCCCN)c21.CCn1c(-c2nonc2N)nc2c(-c3ccccc3)ncc(OCCCN)c21.O=C(O)C(F)(F)F.O=C(O)C(F)(F)F` [GSK260205A]: the potency estimated from few doses was 1630 nM with CIT (compound concentrations: 100 nM and 1000 nM (sheet 'Samples'), CATDS: 2.8413357389646399E-2); 478 nM in the assay with MAPK14 (compound concentrations: 100 nM and 1000 nM (sheet 'Samples'), CATDS: 4.1756268177550598E-2).

On to `Cn1ncc2c(N)ncnc21` [SKF-18267], for which the potency estimated from few doses in the assay on ABL1 (compound concentrations: 100 nM and 1000 nM (sheet 'Samples'), CATDS: 4.5890401321851898E-3) was 972 nM; in the assay on ABL2 (compound concentrations: 100 nM and 1000 nM (sheet 'Samples'), CATDS: 5.0197498438992799E-3), 808 nM; in the assay on AURKB (compound concentrations: 100 nM and 1000 nM (sheet 'Samples'), CATDS: 5.1927798123429401E-3), 756 nM; in the assay with BTK (compound concentrations: 100 nM and 1000 nM (sheet 'Samples'), CATDS: 5.3280284172791698E-3), 720 nM; in the assay on CDC42BPB, 1300 nM; with CDK2 it was 762 nM. Also, the potency estimated from few doses was 1300 nM with CIT (compound concentrations: 100 nM and 1000 nM (sheet 'Samples'), CATDS: 4.0396253783402704E-3); 796 nM in the assay with EPHB1 (compound concentrations: 100 nM and 1000 nM (sheet 'Samples'), CATDS: 5.0582838235080502E-3); 636 nM with IRAK3 (compound concentrations: 100 nM and 1000 nM (sheet 'Samples'), CATDS: 5.6966714044827602E-3); 1290 nM with MAP3K11 (compound concentrations: 100 nM and 1000 nM (sheet 'Samples'), CATDS: 4.0610212954189503E-3); 712 nM with MAPK14 (compound concentrations: 100 nM and 1000 nM (sheet 'Samples'), CATDS: 5.3577076045461004E-3); 1490 nM in the assay on MARK2 (compound concentrations: 100 nM and 1000 nM (sheet 'Samples'), CATDS: 3.8405596428901902E-3). In addition, the potency estimated from few doses is 40.8 nM with PIK3CD; 1330 nM in the assay with PKN2 (compound concentrations: 100 nM and 1000 nM (sheet 'Samples'), CATDS: 4.0047157593236004E-3); 1810 nM in the assay on PRKCA (compound concentrations: 100 nM and 1000 nM (sheet 'Samples'), CATDS: 3.58231732022705E-3); 1090 nM in the assay on RPS6KA3 (compound concentrations: 100 nM and 1000 nM (sheet 'Samples'), CATDS: 4.3523145160936898E-3); 976 nM in the assay on RPS6KB1 (CATDS: 4.5805386510862304E-3).

As for `Fc1ccc(-c2c(-c3ccncc3)[nH]c3cccnc23)cc1` [RO1153853-000], the potency estimated from few doses is 1750 nM with CIT (compound concentrations: 100 nM and 1000 nM (sheet 'Samples'), CATDS: 4.9233992215081297E-2); 308 nM in the assay on MAPK14 (compound concentrations: 100 nM and 1000 nM (sheet 'Samples'), CATDS: 9.4137479402045199E-2).

Turning to `O=C1NC(=O)C(N2CCc3ccccc32)=C1c1ccccc1Cl` [SB-373598], the potency estimated from few doses in the assay with ABL1 (setting [1]) is 172 nM; with ABL2 (setting [1]), 329 nM; in the assay with AURKB (setting [1]), 466 nM; with BTK (setting [1]), 124 nM; in the assay with EPHB1 (setting [1]), 373 nM; in the assay with LCK (setting [1]) it was 138 nM. The potency estimated from few doses with MAP3K11 (setting [1]) was 1040 nM; in the assay on MARK2 (setting [1]) it was 1350 nM; with NUAK2 (setting [1]), 780 nM; in the assay with PAK6, 419 nM; in the assay with RPS6KA3 (setting [1]), 966 nM.

Consider `Cc1cccc(Nc2nc(N[C@H]3CCCC[C@H]3N)ncc2C(N)=O)c1.Cl` [GSK986310C], for which the potency estimated from few doses with MAP3K11 (setting [1]) is 1800 nM; in the assay with PRKCA (setting [1]), 1130 nM.

In the case of `Cl.NCc1ccc(-c2nc(-c3ccc(Cl)c(O)c3)c(-c3ccncc3)[nH]2)cc1` [SB-476429-A], the potency estimated from few doses in the assay with MAPK14 (setting [1]) is 113 nM.

Turning to `CN(c1ccc(NC(=O)N2CCN(CCCN3CCOCC3)CC2)cc1)c1ccnc(Nc2ccc(CS(C)(=O)=O)cc2)n1.Cl` [GW830899A], the potency estimated from few doses in the assay with ABL1 (compound concentrations: 100 nM and 1000 nM (sheet 'Samples'), CATDS: 2.13093198764688E-2) is 1300 nM; with MAP3K11 (compound concentrations: 100 nM and 1000 nM (sheet 'Samples'), CATDS: 1.83131031951747E-2), 1980 nM; in the assay on MAPK14 (compound concentrations: 100 nM and 1000 nM (sheet 'Samples'), CATDS: 2.4950407737396499E-2), 905 nM; with MARK2 (compound concentrations: 100 nM and 1000 nM (sheet 'Samples'), CATDS: 1.9891178500976402E-2), 1550 nM.

Take `CCOC(=O)N1CCC(n2cnc(-c3ccc(F)cc3)c2-c2ccnc(N)n2)CC1` [SB-219952]: the potency estimated from few doses with ABL1 (compound concentrations: 100 nM and 1000 nM (sheet 'Samples'), CATDS: 8.9388068544210691E-3) was 1180 nM; with ABL2 (compound concentrations: 100 nM and 1000 nM (sheet 'Samples'), CATDS: 1.2118968768927599E-2) it was 552 nM; in the assay with BTK (compound concentrations: 100 nM and 1000 nM (sheet 'Samples'), CATDS: 1.0743585683712699E-2), 726 nM; in the assay with EPHB1 (compound concentrations: 100 nM and 1000 nM (sheet 'Samples'), CATDS: 1.10661154917942E-2), 677 nM; in the assay on LCK (compound concentrations: 100 nM and 1000 nM (sheet 'Samples'), CATDS: 1.05022707080212E-2), 767 nM; with MAP3K11 (compound concentrations: 100 nM and 1000 nM (sheet 'Samples'), CATDS: 1.0131438391308501E-2), 838 nM. Also, the potency estimated from few doses is 97.1 nM in the assay on MAPK14 (compound concentrations: 100 nM and 1000 nM (sheet 'Samples'), CATDS: 3.3048485919856201E-2); 1120 nM in the assay with MARK2 (compound concentrations: 100 nM and 1000 nM (sheet 'Samples'), CATDS: 9.1119285329163396E-3); 1760 nM in the assay with RPS6KA3 (compound concentrations: 100 nM and 1000 nM (sheet 'Samples'), CATDS: 7.9232054284878294E-3).

On to `CCOc1nccc2c1nc(-c1nonc1N)n2CC` [SB-737198], for which the potency estimated from few doses with PKN2 (compound concentrations: 100 nM and 1000 nM (sheet 'Samples'), CATDS: 0.50424526517456403) was 231 nM; in the assay on RPS6KB1 (CATDS: 0.20646016989107699) it was 1320 nM.

Turning to `O=C1N=C(NCCc2ccc(Cl)cc2)S/C1=C\c1ccc2ncccc2c1` [RO4498479-000], the potency estimated from few doses in the assay on ABL1 (compound concentrations: 100 nM and 1000 nM (sheet 'Samples'), CATDS: 1.01576334348417E-2) is 536 nM; in the assay on ABL2 (compound concentrations: 100 nM and 1000 nM (sheet 'Samples'), CATDS: 1.7069961948359198E-2), 201 nM; in the assay with AURKB (compound concentrations: 100 nM and 1000 nM (sheet 'Samples'), CATDS: 7.59982177866047E-3), 1200 nM; in the assay on BTK (compound concentrations: 100 nM and 1000 nM (sheet 'Samples'), CATDS: 1.35831068182147E-2), 297 nM; in the assay on EPHB1 (compound concentrations: 100 nM and 1000 nM (sheet 'Samples'), CATDS: 1.3764533210370701E-2), 290 nM; in the assay with LCK (compound concentrations: 100 nM and 1000 nM (sheet 'Samples'), CATDS: 1.3202335772702E-2), 313 nM. For the same compound, the potency estimated from few doses is 733 nM in the assay with MAP3K11 (compound concentrations: 100 nM and 1000 nM (sheet 'Samples'), CATDS: 8.9469693791647507E-3); 960 nM in the assay with MARK2 (compound concentrations: 100 nM and 1000 nM (sheet 'Samples'), CATDS: 8.1372297919538004E-3); 1100 nM in the assay on NUAK2 (compound concentrations: 100 nM and 1000 nM (sheet 'Samples'), CATDS: 7.8006037154547897E-3); 1020 nM in the assay on RPS6KA3 (compound concentrations: 100 nM and 1000 nM (sheet 'Samples'), CATDS: 7.9720572811278097E-3).

For the compound `Cl.ON=C1CCc2cc(-c3nc(C4CCNCC4)[nH]c3-c3ccncc3)ccc21` [SB-614067-R], the potency estimated from few doses in the assay on MAPK14 (setting [1]) is 1160 nM.
